In all, about 5,500 compounds went through this assay and about 2,000 (36%) were called active. Roughly 18% stayed inconclusive and do not appear here. Cut-off read from the data, not from the text of the source: active = normalized growth mostly below about 0.91 (no sharp cut-off); inconclusive = no clear call, values can overlap the other calls; inactive = mostly above about 0.92. Some of the results follow.
Test: chemical genetic growth profiling, strain panel (AID 1159580);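 note: tested at 20 µM; growth read once vehicle control cultures reached saturation at 30 °C; 1 = growth at the plate median or of vehicle wells; lower values mean less growth of the strain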
Settings: S. cerevisiae deletion strains, growth OD

Measured: normalized growth

CC(=O)OC1CC[C@@]2(C)C(CC[C@]3(C)C2CCC2C4CC(C)(C)CCC4(C(=O)O)CC[C@]23C)C1(C)C (stereo not given in full)
inactive: locus YBR021W, strain FUR4, hits give low values 1.02 | locus YBR229C, strain ROT2, hits give low values 0.998 | locus YCL029C, strain bik1, hits give low values 0.968 | locus YDL035C, strain GPR1, hits give low values 1.06 | locus YDL074C, strain BRE1, hits give low values 1.05 | locus YDL101C, strain DUN1, hits give low values 0.985 | locus YDL134C, strain PPH21, hits give low values 1.03 | locus YDL185W, strain tfp1, hits give low values 0.934 | locus YDL192W, strain arf1, hits give low values 1.01 | locus YDR101C, strain arx1, hits give low values 1.02 | locus YDR162C, strain NBP2, hits give low values 1.01 | locus YDR318W, strain mcm21, hits give low values 0.993 | locus YDR388W, hits give low values 0.975 | locus YDR502C, strain sam2, hits give low values 0.999 | locus YER110C, hits give low values 0.971 | locus YER155C, strain BEM2, hits give low values 0.985 | locus YER167W, strain BCK2, hits give low values 0.998 | locus YGL078C, strain dbp3, hits give low values 0.974 | locus YGL086W, strain mad1, hits give low values 1.01 | locus YGL248W, strain PDE1, hits give low values 1.04 | locus YGR135W, strain pre9, hits give low values 0.972 | locus YGR252W, strain gcn5, hits give low values 1.05 | locus YHR030C, strain SLT2, hits give low values 1.01 | locus YHR079C, strain IRE1 (second series), hits give low values 0.975 | locus YHR094C, strain hxt1, hits give low values 0.978 | locus YHR129C, strain ARP1, hits give low values 1.03 | locus YHR200W, strain rpn10, hits give low values 0.999 | locus YIL066C, strain RNR3, hits give low values 1.01 | locus YIL073C, strain SPO22, hits give low values 0.986 | locus YIL125W, strain kgd1, hits give low values 0.979 | locus YIR030C, strain dcg1, hits give low values 0.974 | locus YJL095W, strain BCK1, hits give low values 1.03 | locus YJL134W, strain LCB3, hits give low values 0.994 | locus YJL168C, strain set2, hits give low values 0.977 | locus YJL187C, strain SWE1 (second series), hits give low values 1.01 | locus YJR043C, strain POL32, hits give low values 1.07 | locus YJR075W, strain HOC1, hits give low values 1 | locus YKL009W, strain mrt4, hits give low values 0.966 | locus YKL068W, hits give low values 1.02 | locus YKL085W, strain MDH1 (second series), hits give low values 1.01 | locus YKL085W, strain MDH1, hits give low values 1.01 | locus YKL190W, strain CNB1, hits give low values 0.996 | locus YKR001C, strain vps1, hits give low values 1.01 | locus YLR039C, strain RIC1, hits give low values 1.11 | locus YLR058C, strain SHM2, hits give low values 1.02 | locus YLR102C, strain apc9, hits give low values 0.973 | locus YLR268W, strain sec22, hits give low values 0.998 | locus YLR330W, strain CHS5, hits give low values 0.996 | locus YLR371W, strain rom2, hits give low values 0.968 | locus YLR418C, strain cdc73, hits give low values 1.02 | locus YML016C, strain PPZ1, hits give low values 1 | locus YML032C, strain rad52, hits give low values 0.987 | locus YML124C, strain tub3, hits give low values 0.991 | locus YMR078C, strain ctf18, hits give low values 0.968 | locus YMR223W, strain ubp8, hits give low values 0.976 | locus YMR307W, strain GAS1, hits give low values 1.25 | locus YNL067W, strain RPL9B, hits give low values 0.989 | locus YNL153C, strain GIM3, hits give low values 0.998 | locus YNL233W, strain BNI4, hits give low values 1.03 | locus YNL250W, strain rad50, hits give low values 0.92 | locus YNL271C, strain bni1, hits give low values 0.995 | locus YNL298W, strain CLA4, hits give low values 0.992 | locus YNL307C, strain MCK1, hits give low values 1.01 | locus YNR052C, strain pop2, hits give low values 0.992 | locus YOL006C, strain TOP1, hits give low values 1.25 | locus YOL012C, strain htz1 1.01 | locus YOL147C, strain pex11, hits give low values 0.979 | locus YOR061W, strain CKA2, hits give low values 1 | locus YOR069W, strain VPS5, hits give low values 1 | locus YOR136W, strain idh2, hits give low values 0.983 | locus YOR144C, strain elg1, hits give low values 0.989 | locus YOR184W, strain ser1, hits give low values 1.08 | locus YOR316C, strain cot1, hits give low values 0.964 | locus YPR119W, strain clb2, hits give low values 0.951 | locus YPR141C, strain kar3, hits give low values 0.975 | locus YPR163C, strain tif3, hits give low values 0.985 | locus YPR167C, strain met16, hits give low values 0.99 | strain wtn01, hits give low values 1.01

CC(CC(=O)C(O)C(C)(C)O)C1C(=O)CC2(C)C3=CCC4C(C)(C)C(OC5OCC(O)C(O)C5O)CCC45CC35C(O)CC12C (stereo not given)
inactive: locus YAL021C, strain ccr4, hits give low values 1.01 | locus YAL026C, strain drs2, hits give low values 1.01 | locus YAL030W, strain snc1, hits give low values 1.01 | locus YBL061C, strain skt5, hits give low values 1.01 | locus YBR009C, strain hhf1, hits give low values 1.01 | locus YBR023C, strain chs3, hits give low values 1.02 | locus YBR171W, strain sec66, hits give low values 1.03 | locus YBR231C, strain swc5, hits give low values 1.01 | locus YBR279W, strain paf1, hits give low values 1.02 | locus YCL011C, strain gbp2, hits give low values 1.01 | locus YCL016C, strain dcc1, hits give low values 1.01 | locus YCL061C, strain MRC1, hits give low values 1.01 | locus YCL069W, strain vba3, hits give low values 1 | locus YCR088W, strain abp1, hits give low values 1.02 | locus YDL005C, strain med2, hits give low values 1.01 | locus YDL040C, strain nat1, hits give low values 1.02 | locus YDR001C, strain nth1, hits give low values 1.01 | locus YDR069C, strain doa4, hits give low values 1.01 | locus YDR137W, strain rgp1, hits give low values 0.974 | locus YDR159W, strain sac3, hits give low values 1.02 | locus YDR195W, strain ref2 0.987 | locus YDR297W, strain sur2, hits give low values 1.01 | locus YDR334W, strain swr1, hits give low values 1.02 | locus YDR335W, strain msn5, hits give low values 1.02 | locus YDR392W, strain spt3, hits give low values 1.04 | locus YEL003W, strain gim4, hits give low values 1.01 | locus YEL037C, strain rad23, hits give low values 1.07 | locus YEL061C, strain CIN8 (second series), hits give low values 1.01 | locus YER015W, strain faa2, hits give low values 1.01 | locus YER016W, strain bim1, hits give low values 1.02 | locus YER111C, strain swi4, hits give low values 1.01 | locus YER155C, strain BEM2 (second series), hits give low values 1.02 | locus YFR010W, strain ubp6, hits give low values 1.01 | locus YGL167C, strain pmr1, hits give low values 1.01 | locus YGL173C, strain kem1, hits give low values 1.03 | locus YGL227W, strain vid30, hits give low values 1.01 | locus YGL240W, strain doc1, hits give low values 1.01 | locus YGL253W, strain hxk2, hits give low values 1.02 | locus YHR013C, strain ard1, hits give low values 1.02 | locus YHR027C, strain rpn1, hits give low values 1.01 | locus YHR142W, strain chs7, hits give low values 1 | locus YJL092W, strain hpr5, hits give low values 1.02 | locus YJL095W, strain BCK1 (second series), hits give low values 1.01 | locus YJL115W, strain asf1, hits give low values 1.01 | locus YJL129C, strain trk1, hits give low values 1.02 | locus YJL154C, strain vps35, hits give low values 1.02 | locus YJL164C, strain tpk1, hits give low values 1.03 | locus YJL166W, strain qcr8, hits give low values 1.01 | locus YJL187C, strain SWE1, hits give low values 1.01 | locus YKL160W, strain elf1, hits give low values 1.01 | locus YKR026C, strain gcn3, hits give low values 1.02 | locus YKR091W, strain srl3, hits give low values 1.02 | locus YLL001W, strain dnm1, hits give low values 1.03 | locus YLL026W, hits give low values 1.02 | locus YLL041C, strain sdh2, hits give low values 1.01 | locus YLR027C, strain aat2, hits give low values 1 | locus YLR221C, strain rsa3, hits give low values 1.01 | locus YLR258W, strain gsy2, hits give low values 1.02 | locus YLR262C, strain YPT6 (second series), hits give low values 1.02 | locus YLR320W, strain mms22, hits give low values 1.03 | locus YLR342W, strain FKS1, hits give low values 1.01 | locus YLR357W, strain rsc2, hits give low values 1.02 | locus YLR370C, strain arc18, hits give low values 0.995 | locus YLR384C, strain iki3, hits give low values 1.01 | locus YML120C, strain ndi1, hits give low values 1.02 | locus YMR058W, strain fet3, hits give low values 1.01 | locus YMR125W, strain sto1, hits give low values 1.03 | locus YMR129W, hits give low values 1.01 | locus YMR205C, strain PFK2, hits give low values 1.02 | locus YMR231W, strain pep5, hits give low values 1 | locus YNL071W, strain lat1, hits give low values 1.01 | locus YNL209W, strain ssb2, hits give low values 1.01 | locus YNL248C, strain rpa49, hits give low values 1.01 | locus YNL322C, strain KRE1 (second series), hits give low values 1.01 | locus YNR049C, strain mso1, hits give low values 1.02 | locus YOR001W, strain rrp6, hits give low values 1.01 | locus YOR070C, strain gyp1, hits give low values 1.01 | locus YOR080W, strain dia2, hits give low values 1.02 | locus YOR083W, strain WHI5, hits give low values 1.02 | locus YOR106W, strain vam3, hits give low values 1 | locus YOR265W, strain rbl2, hits give low values 1.01 | locus YOR270C, strain vph1, hits give low values 1.02 | locus YOR290C, strain snf2, hits give low values 1.02 | locus YPL051W, strain arl3, hits give low values 1.01 | locus YPL078C, strain atp4, hits give low values 1.02 | locus YPL106C, strain sse1, hits give low values 1 | locus YPL240C, strain hsp82, hits give low values 1.02

Source: PubChem BioAssay AID1159580 (chemical genetic matrix, 2015)
